Laboratory results: PubChem BioAssay AID925 (National Center for Advancing Translational Sciences (NCATS), 2007)
Values joined by “and” are separate entries in the source; they are usually repeats but may differ in a detail not shown here. Identical values can stand only once. Screen size: about 65,000 compounds; about 40 (0.06%) were called active. The sample as a whole holds a higher share of actives than the screen did. Unmarked numbers belong to inactive results. The call rests on the fitted dose curve; in most records, active means well fitted activation curve with a large enough effect; inconclusive means small, poorly fitted or top-dose-only effect; inactive means flat fitted curve, though single readings scatter.

test: qHTS Assay for Modulators of Hemoglobin Beta Chain Splicing; conditions: HBB splicing reporter cell assay, EGFP reporter with mutant IVS2-654 intron; Potency: activation; series mostly up to 46.1 µM; activation: at the top concentration; on activation: 0% is about no effect
Excerpt: NIH Chemical Genomics Center [NCGC]
NIH Molecular Libraries Screening Centers Network [MLSCN]
PI Name: Dr. Ryszard Kole
Modulation of Alternative Splicing as Therapy
Abnormal splicing is associated with a number of diseases, including cancer and genetic diseases such as cystic fibrosis, muscular dystrophy and beta-thalassemia. Alteration of disease associated splicing patterns provides a promising target for treatment. […] Mutations in the second intron of the beta-globin gene at positions are clinically relevant and cause mis-splicing which results in an out of frame gene product.
EGFP-654 and 705 HeLa Cells as screen system.
HeLa cell lines were stably transfected with a construct in which the EGFP (enhanced green fluorescent protein) cDNA was interrupted by the second intron of the beta-globin gene (IVS2-654). The ISV2 intron contains mutations which cause mis-splicing of EGFP and premature termination of EGFP which results in a nonfluorescent protein product. […] Expression of the transgene was driven by the CMV promoter. We concluded that a low molecular weight compound, which restored correct splicing of intron 2 would also generate functional EGFP protein, resulting in a fluorescent signal. Thus, the HeLa cells that express the EGFP-654 construct can be used for high throughput screening of a chemical library.
NCGC Assay Protocol Summary:
High Throughput Screening. Freshly thawed HeLa EGFP-654 cells were seeded in 5 ul of optimem media (Invitrogen) containing 2 % fetal calf serum (Hyclone) and 1x penicillin/streptomycin (Invitrogen) at a concentration of 500 cells per well in 1536-well plates. Cells were incubated overnight at 37C in 5% CO2. The next day, cells were treated with DMSO, 500 nM antisense ISV2 654 PNA control oligo, or library compound and allowed to grow at 37C in 5% CO2 for 2 days. The PNA oligo blocked the mutation site in the intron and allowed proper (wild type) splicing to occur, resulting in full length EGFP expression and also allowed for optimization of the assay parameters. Plates were read in the Acumen Explorer (TTP Labtech) using 488 nm laser excitation and 500-520 nm emission PMT filter in a 1 x […] capture mode. Fluorescnet Fluorescent objects ranging in size from […] were measured and the total peak GFP intensity for each well was used for data analysis.
Keywords: Thalassemia, beta-thalassemia, beta-globin, EGFP, ISV2 654, ISV2 705, SSO, PNA, antisense, splicing, MLSMR, MLSCN, NIH Roadmap, qHTS, NCGC
Potency means the concentration at half of the fitted maximal effect.

SMILES	activation	Potency
N#Cc1cccc(-c2ccc3ncnc(NCc4cccs4)c3c2)c1	-0.857%	
COc1ccc2[nH]cc(CCNc3nc(-c4cccc(NS(C)(=O)=O)c4)nc4ccccc34)c2c1	-1.42%	
Clc1ccc(C(c2ccc(Cl)cc2)n2cc[n+](C[C@@H](OCc3ccc(Cl)cc3Cl)c3ccc(Cl)cc3Cl)c2)cc1	-0.247%	
CCCCCCc1ccc(O)cc1O	-0.018%	
COC(=O)c1ccc(C(NC(=O)OCc2ccccc2)/C(C)=C/[C@@H](C)C(=O)NCc2cc(C)on2)cc1 (stereo partly specified)	0.55%	
COC(=O)C1(C)C=CC2(CCCCC2)N1C(C)=O (stereo unspecified)	-0.264%	
O=C(O)[C@@H](S)[C@H](S)C(=O)O	-1.17% [at 9.22 µM, normalised to 500 nM splice-correcting PNA]	
CCCCNc1nc(C)nc2c1nc(-c1ccccc1)n2CCCCN(CC)CC	-0.934%	
Cc1ccccc1-c1nc(N(C)Cc2ccco2)c2ccccc2n1	-0.212%	
COc1ccccc1-c1cc(NCc2cccs2)ncn1	0.429%	
CC(=O)OCC1OC(C#CCCCc2ccccc2)C=CC1OC(C)=O (stereo unspecified)	-0.748% [at 9.22 µM, normalised to 500 nM splice-correcting PNA] and 1.62% [at 9.22 µM, normalised to 500 nM splice-correcting PNA]	
COC(=O)[C@H](C)[C@H]1C[C@]1(C)[C@H](NC(=O)OCc1ccccc1)c1ccccc1	0.936%	
COC(=O)[C@@]1(Cc2ccc(F)cc2)[C@H]2c3cc(C(=O)N(C)C)n(CCc4c[nH]c5ccc(OC)cc45)c3C[C@H]2CN1C(=O)c1ccccc1	0.012%	
COc1ccc2[nH]cc(CCNc3cc(-c4ccccc4CN(C)C)ncn3)c2c1	-1.5%	
Cc1cc(Cl)ccc1OCC(=O)Oc1c(Cl)c(Cl)c(Cl)c(Cl)c1Cl	0.153% [at 9.22 µM, normalised to 500 nM splice-correcting PNA]	
O=c1c(-c2ccc(F)c(F)c2)nc2cncnc2n1-c1ccccc1	2.55%	
COC(=O)[C@@]1(Cc2ccccc2)[C@H]2c3cc(C(=O)N(C)C)n(CCSCCO)c3C[C@H]2CN1C(=O)c1ccccc1	-0.366%	
OC(CCl)CCl	-0.303%	
S=c1[nH]nc(SCc2ccccc2Cl)c2[nH]cnc12	3.49% [at 9.22 µM, normalised to 500 nM splice-correcting PNA]	
CC(=O)/C(C)=N\O	0.887%	
Oc1c(Br)cc(CN(Cc2cc(Br)c(O)c(Br)c2)C2CCCCC2)cc1Br	1.47% [at 9.22 µM, normalised to 500 nM splice-correcting PNA]	
Oc1ccc(O)c2c(O)cccc12	-0.446%	
CC[N+](C)(CC)CCC[n+]1c(-c2ccccc2)c2cc(N)ccc2c2ccc(N)cc21	-0.429% [at 20.6 µM, normalised to 500 nM splice-correcting PNA]	
COC(=O)[C@@]1(C)C=C[C@@H](Cc2ccccc2)N1C(C)=O	-0.493%	
N#Cc1cccc(-c2nc3cnc(N4CCNCC4)nc3n(C3CC3)c2=O)c1	-0.0364%	
NCC(=O)[C@@H](O)[C@H](O)[C@H](O)CO	0.718% [at 9.22 µM, normalised to 500 nM splice-correcting PNA]	

SMILES	activation	Potency
COc1ccc(CNc2ncnc3ccc(-c4cccnc4)cc23)c(OC)c1	-0.216%	
C[C@H]1O[C@@H](CC(=O)O)Cc2c1c(O)c1c(O)cc(-c3cc(=O)c4c(=O)c5c(c(=O)c=4c3=O)C[C@H](CC(=O)O)O[C@@H]5C)c(O)c1c2O	4.76% [at 9.22 µM, normalised to 500 nM splice-correcting PNA]	
CCNc1ncc2nc(CCc3ccccc3)c(=O)n(-c3ccc(OC)cc3)c2n1	9.49%	
COc1ccc(C(=O)N/N=C2/C(=O)c3c(C)cc(C)cc3CC2(C)C)cc1	3.55% [at 9.22 µM, normalised to 500 nM splice-correcting PNA]	
CCCC[C@@H]1C[C@H]1C(NC(=O)c1ccco1)c1ccc(C(=O)OC)cc1 (stereo partly specified)	1.15%	
CC(=O)OCC1OC(C#Cc2ccccc2Cl)C=CC1OC(C)=O (stereo unspecified)	2.13% [at 9.22 µM, normalised to 500 nM splice-correcting PNA]	
O=C(c1ccco1)N1CCC[C@@]2(CCN(c3ccccc3)C2)C1	-0.234%	
N#CCCn1c(=O)c(-c2cc(F)cc(F)c2)nc2cnc(Oc3ccccc3)nc21	-1.62%	
ClC(Cl)(Cl)C(N1CCN(c2ccccc2)CC1)N1CCN(c2ccccc2)CC1	3.1% [at 9.22 µM, normalised to 500 nM splice-correcting PNA]	
Cn1c(=O)n2n(c1=O)[C@H]1[C@H](O)[C@H]3O[C@H]3C(=O)[C@H]1CC2	0.301% [at 9.22 µM, normalised to 500 nM splice-correcting PNA]	
CN(C)C(=O)/N=N\C(=O)N(C)C	0.247%	
COc1ccccc1CNc1nc(-c2c(C)noc2C)nc2ccccc12	-0.267%	
COc1ccc(-n2c(=O)c(-c3cn(C)c4ccccc34)nc3cnc(OC)nc32)cc1	1.65%	
O=C1C(c2[nH]c3ccccc3c2O)=Nc2ccccc21	0.742%	
COc1cc([C@H]2c3cc4c(cc3[C@@H](O[C@@H]3O[C@H]5CO[C@@H](C)O[C@]5(O)C[C@H]3O)[C@@H]3COC(=O)[C@H]23)OCO4)cc(OC)c1O	0.795%	
COC(=O)CCCCCN1C(=O)NC(c2ccc(-c3ccccc3)cc2)C(C(=O)OCc2ccccc2)=C1C (stereo unspecified)	-0.877%	
Nc1ccc2c3c(cccc13)C(=O)NC2=O		31.6 µM (active)
CCOc1ccc(N=NS(=O)(=O)O)cc1	3.52% [at 9.22 µM, normalised to 500 nM splice-correcting PNA]	
CCCNC(=O)OC[C@@H]1O[C@H](c2ccccc2)C=C[C@@H]1Oc1ccc(OC)cc1	-1.16% [at 9.22 µM, normalised to 500 nM splice-correcting PNA]	
O=C(c1cnccn1)N1CCC[C@@]2(CCN(Cc3ccncc3)C2)C1	3.89%	
Cc1[nH]c(N)nc(=S)c1CCCNc1ccccc1	0.0064% [at 9.22 µM, normalised to 500 nM splice-correcting PNA]	
COc1ccc(NC(=O)N2CC3(CCN(C(=O)c4cccn4C)CC3)C2)cc1	3.19%	
CC(=O)N1CCC2(CC1)CCN(c1ccncc1)CC2	-0.407%	
Cc1noc(C)c1-c1nccc(N2CCOCC2)n1	-1.02%	
Nc1nc2c(ncn2[C@H]2CC[C@@H](CO)O2)c(=O)n1C(=O)c1ccccc1	4.28% [at 9.22 µM, normalised to 500 nM splice-correcting PNA]	
CCCn1c(-c2ccc(F)cc2)nc2c(NCC3CCCN3CC)nc(C)nc21 (stereo unspecified)	inactive	

SMILES	activation	Potency
O=c1cc(-c2ccccc2)[nH]c2nc(Cl)ccc12	2.33%	
Brc1cc(Br)c(Oc2cc(Br)c(Br)cc2Br)cc1Br	-0.0225%	
CC(C)[C@@H](OCc1ccccc1)[C@H](C)/C=N\OC[C@@H](C)[C@H](OCc1ccccc1)C(C)C	4.09% [at 9.22 µM, normalised to 500 nM splice-correcting PNA]	
C=CCOC(=O)c1ccccc1C(=O)OCC=C	2.26%	
O=C(c1ccncc1)N1CCC2(CCN(Cc3cc(C(F)(F)F)cc(C(F)(F)F)c3)CC2)CC1	1.42%	
CN1CCN(c2ncncc2-c2ccc(C(=O)N(C)C)cc2)CC1	-0.722%	
CC(=O)Oc1ccccc1C(=O)Nc1ncc([N+](=O)[O-])s1	-1.69%	
CC(C)(C)NCC[C@@H](O)c1cc(C(F)(F)F)nc2c(C(F)(F)F)cccc12	0.766% [at 9.22 µM, normalised to 500 nM splice-correcting PNA]	
COc1ccc(/C=C/NC(=O)c2ccc(OC)cc2)cc1	0.0031% [at 9.22 µM, normalised to 500 nM splice-correcting PNA]	
CC(C)(C)[Si](OCC[C@@H]1C[C@@]1(C)[C@@H](NP(=O)(c1ccccc1)c1ccccc1)c1ccccc1)(c1ccccc1)c1ccccc1	-1.23%	
O=C(c1ccc([N+](=O)[O-])cc1)[C@@H](Br)[C@@H](Br)c1ccnc2ccccc12	0.675% [at 9.22 µM, normalised to 500 nM splice-correcting PNA]	
COC(=O)C1(Cc2ccccc2)C=C2C(=C(C)C(=O)C2C)CN1 (stereo unspecified)	-0.49%	
COc1ccc2[nH]cc(CCNc3ncnc4ccc(-c5ccc(C(=O)N(C)C)cc5)cc34)c2c1	-3.75%	
Cc1cc2nc3c(=O)[nH]c(=O)nc-3n(C[C@H](O)[C@H](O)[C@H](O)CO)c2cc1C	-0.785%	
CC(C)[C@@H](CC(=O)N[C@@H]1CCNC[C@H]1C(=O)N[C@H](CC(=O)N[C@@H](CCC(=O)O)CC(=O)O)Cc1ccccc1)NC(=O)C[C@H](CO)NC(=O)[C@@H]1CNCC[C@H]1N	2.36%	
C[C@]12C=CC(=O)C=C1CC[C@@H]1[C@@H]2C(=O)C[C@@]2(C)[C@H]1CC[C@]2(O)C(=O)CO	1.63%	
CCN1C(=O)c2cccc3c(N)ccc1c23	-0.679%	
c1ccc(CNc2ncncc2-c2cccnc2)cc1	-0.097%	
COc1ccc(CNc2ncncc2-c2ccccc2C)c(OC)c1	-1.22%	
CN(C)C(=O)c1ccc(-c2cncnc2Nc2ccccc2)cc1	-0.328%	
COC(=O)[C@@]1(Cc2ccc(F)cc2)[C@H]2c3cc(C(=O)N4CCCC4)n(C[C@H](O)CO)c3C[C@H]2CN1C(=O)c1ccccc1	-0.241%	
NC[C@@H]1O[C@H](O[C@@H]2[C@H](O[C@@H]3O[C@H](CO)[C@@H](COC[C@H]4O[C@@H](CN)[C@@H](O)[C@@H](O)[C@@H]4N)[C@@H]3O)[C@@H](O)[C@@H](N)C[C@H]2N)[C@@H](N)[C@H](O)[C@@H]1O	0.609% [at 20.6 µM, normalised to 500 nM splice-correcting PNA]	
O=C(O)[C@H](CCc1ccccn1)c1ccccc1	1.34% [at 9.22 µM, normalised to 500 nM splice-correcting PNA]	
CC(C)CN1CCc2nc(-c3ccccc3)c3c(c2C1)COC(C)C3 (stereo unspecified)	2% [at 9.22 µM, normalised to 500 nM splice-correcting PNA]	
